The source of these data is PubChem BioAssay (EPA / NIEHS).

The source holds several records for some structures; these can differ, active in one and inactive in another. The source made the active and inactive calls. The calls were made as follows: active = hit-call score of the fitted dose curve at least 0.9, where 1 is the maximum; inactive = score below 0.9.

Common to all, as to conditions: mRNA level, 48 h; actives raise or lower the signal
Read-out in experiment [1]: Cytochrome P450 (CYP1A2), CYP1A2 (gene 1544)
The experiment in a line: LTEA_HepaRG_CYP1A2: Life Technologies and Expression Analysis (LTEA) Assay for Cytochrome P450 (CYP1A2) using HepaRG (AID 2283479). In outline:
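Assesses CYP1A2 mRNA in human HepaRG liver cells after 48 h chemical exposure at up to 100 uM. Values come from qRT-PCR with bidirectional curve fitting relative to DMSO.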

Read-out in experiment [2]: cysteine-aspartic acid protease (CASP8), CASP8 (gene 841)
The experiment in a line: LTEA_HepaRG_CASP8: Life Technologies and Expression Analysis (LTEA) Assay for cysteine-aspartic acid protease (CASP8) using HepaRG (AID 2283480). In short, it runs like this:
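qRT-PCR readout of CASP8 mRNA, normalized to three housekeeping genes, after 48 h chemical exposure of HepaRG cells; 8-point half-log series, top 100 uM, 0.5% DMSO vehicle. Bidirectional curve fitting against DMSO baseline.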

Read-out in experiment [3]: Cytochrome P450 (CYP2B6), CYP2B6 (gene 1555)
Kind of experiment: LTEA_HepaRG_CYP2B6: Life Technologies and Expression Analysis (LTEA) Assay for Cytochrome P450 (CYP2B6) using HepaRG (AID 2283481). In short, it runs like this:
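Using 48 h treatment of HepaRG cells in serum-free induction medium, concentrations spanned half-log steps from 100 uM in 0.5% DMSO vehicle. CYP2B6 mRNA induction or loss is scored by qRT-PCR against DMSO.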

Read-out in experiment [4]: CYP2C8 (gene 1558)
Kind of experiment: LTEA_HepaRG_CYP2C8: Life Technologies and Expression Analysis (LTEA) Assay for CYP2C8 using HepaRG (AID 2283483). In short, it runs like this:
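HepaRG (human liver line), 48 h chemical exposure, 8-pt half-log series from 100 uM, 0.5% DMSO vehicle. Readout: CYP2C8 transcript by qRT-PCR, housekeeping-normalized. Bidirectional fit vs DMSO baseline.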

Read-out in experiment [5]: CYP2C9 (gene 1559)
Kind of experiment: LTEA_HepaRG_CYP2C9: Life Technologies and Expression Analysis (LTEA) Assay for CYP2C9 using HepaRG (AID 2283484). In short, it runs like this:
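HepaRG, 48 h dosing, 8-pt half-log series, top 100 uM, 0.5% DMSO vehicle. Read-out: CYP2C9 transcript by TaqMan qRT-PCR, housekeeping-normalized (ACTB/GAPDH/POLR2A). Gain or loss fitted vs DMSO baseline.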

Read-out in experiment [6]: CYP2E1 (gene 1571)
The experiment in a line: LTEA_HepaRG_CYP2E1: Life Technologies and Expression Analysis (LTEA) Assay for CYP2E1 using HepaRG (AID 2283485). In outline:
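Readout is qRT-PCR of CYP2E1 mRNA, normalized to three housekeeping genes and fitted bidirectionally against 0.5% DMSO. HepaRG cells were dosed 48 h at eight concentrations, highest 100 uM with half-log dilutions.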

Read-out in experiment [7]: CYP4A11 (gene 1579)
The experiment in a line: LTEA_HepaRG_CYP4A11: Life Technologies and Expression Analysis (LTEA) Assay for CYP4A11 using HepaRG (AID 2283486). In short, it runs like this:
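Readout is CYP4A11 mRNA induction or suppression (qRT-PCR, ACTB/GAPDH/POLR2A normalization) in human HepaRG cells after 48 h chemical treatment, concentrations to 100 uM in 0.5% DMSO, fitted bidirectionally against vehicle.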

Read-out in experiment [8]: Cytochrome P450 3A4 (Homo sapiens) (UniProt P08684)
Kind of experiment: LTEA_HepaRG_CYP3A4: Life Technologies and Expression Analysis (LTEA) Assay for CYP3A4 using HepaRG (AID 2283487). In outline: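 In a human hepatic line (HepaRG), duplicate wells were treated 48 h with up to 100 uM chemical in half-log dilutions. Endpoint: CYP3A4 mRNA induction or loss relative to 0.5% DMSO vehicle, by qRT-PCR.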

Read-out in experiment [9]: DNA damage-inducible transcript 3 (DDIT3), DDIT3 (gene 1649)
Kind of experiment: LTEA_HepaRG_DDIT3: Life Technologies and Expression Analysis (LTEA) Assay for DNA damage-inducible transcript 3 (DDIT3) using HepaRG (AID 2283488). In short, it runs like this: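 Cells are human HepaRG liver cells treated for 48 h with eight half-log concentrations up to 100 uM in 0.5% DMSO. Transcript levels come from qRT-PCR normalized to three housekeeping genes, with activity fitted in both directions relative to vehicle.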

Read-out in experiment [10]: Cytochrome P450 2C19 (Homo sapiens) (UniProt P33261)
Kind of experiment: LTEA_HepaRG_CYP2C19: Life Technologies and Expression Analysis (LTEA) Assay for CYP2C19 using HepaRG (AID 2283482). In outline:
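Human HepaRG liver cells received test chemicals for 48 h (highest 100 uM, half-log dilutions in 0.5% DMSO). CYP2C19 mRNA induction or loss is read by multiplexed qRT-PCR and fitted in both directions versus vehicle.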

Cytochrome P450 2C19 (Homo sapiens), sequence (P33261 whole entry, looked up): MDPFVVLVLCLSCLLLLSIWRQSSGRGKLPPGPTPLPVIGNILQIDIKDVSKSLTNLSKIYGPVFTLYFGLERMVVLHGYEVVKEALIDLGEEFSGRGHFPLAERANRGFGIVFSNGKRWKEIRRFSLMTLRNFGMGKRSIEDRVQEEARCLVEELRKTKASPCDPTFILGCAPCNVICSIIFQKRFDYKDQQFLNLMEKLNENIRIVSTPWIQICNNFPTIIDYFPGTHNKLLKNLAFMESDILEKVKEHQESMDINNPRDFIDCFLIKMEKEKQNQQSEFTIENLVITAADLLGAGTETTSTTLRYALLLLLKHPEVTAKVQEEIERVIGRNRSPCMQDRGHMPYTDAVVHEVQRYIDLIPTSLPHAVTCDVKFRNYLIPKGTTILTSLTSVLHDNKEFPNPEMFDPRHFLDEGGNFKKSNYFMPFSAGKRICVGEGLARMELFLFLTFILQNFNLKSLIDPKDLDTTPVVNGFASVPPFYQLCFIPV
Cytochrome P450 3A4 (Homo sapiens), sequence (P08684 whole entry, looked up): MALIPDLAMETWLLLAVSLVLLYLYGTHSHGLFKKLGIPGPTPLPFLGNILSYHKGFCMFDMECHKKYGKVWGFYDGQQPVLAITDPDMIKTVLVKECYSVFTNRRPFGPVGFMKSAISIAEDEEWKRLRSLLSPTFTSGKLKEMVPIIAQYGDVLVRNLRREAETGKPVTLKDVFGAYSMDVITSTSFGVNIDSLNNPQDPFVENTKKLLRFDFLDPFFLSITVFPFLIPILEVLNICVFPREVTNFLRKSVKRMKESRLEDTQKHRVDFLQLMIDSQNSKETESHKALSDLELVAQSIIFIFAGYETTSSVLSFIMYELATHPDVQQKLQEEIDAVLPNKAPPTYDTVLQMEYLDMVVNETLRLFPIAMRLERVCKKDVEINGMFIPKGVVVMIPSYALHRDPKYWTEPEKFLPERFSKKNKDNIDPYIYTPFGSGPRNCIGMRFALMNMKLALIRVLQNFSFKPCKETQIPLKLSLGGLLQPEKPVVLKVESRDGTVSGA

Regarding `CCCCCCCCC(=O)O`, the molecule was classed as inactive in [1], in [2], in experiment [3], in experiment [4], in experiment [5] and in [6]. In addition, the molecule was classed as inactive in experiment [7], in experiment [8] and in experiment [9].

By AC50 is commonly meant the concentration giving half of the maximal activity seen. For the molecule `CCCCCCCCCCCCCCCS(=O)(=O)Oc1ccccc1`, the call in experiment [2], in experiment [5], in experiment [7] and in experiment [9] was inactive. The AC50 in experiment [3] was 3.1 µM (active); in [10] it was 8.59 µM (active); in [4] it was 7.61 µM (active); in experiment [6] it was 14.1 µM (active); in [8], 9.56 µM (active).

For the molecule `CCCCCCCC(=O)O`, the molecule was classed as inactive in experiment [1], in [2], in experiment [3], in experiment [10], in experiment [4] and in experiment [5]. Further, the molecule was classed as inactive in [6], in [7] and in experiment [9].

Consider `CC(=O)NC1(c2cccc(F)c2)CCN(CC[C@@]2(c3ccc(Cl)c(Cl)c3)CN(c3ccccc3)C(=O)CO2)CC1`, for which the molecule was called inactive in experiment [1], in experiment [2], in experiment [3], in [4] and in experiment [5]. The AC50 was 11 µM (active) in [6], 13.1 µM (active) in experiment [7], 3.67 µM (active) in experiment [8] and 41.5 µM (active) in experiment [9].

As for `O=c1c(-c2ccc(O)cc2)coc2cc(O)ccc12`, the molecule was classed as inactive in experiment [1], in experiment [2], in experiment [3], in experiment [4], in [5] and in experiment [6]. The call in experiment [7], in experiment [8] and in [9] was inactive.

Take `O=[N+]([O-])c1ccc(O)cc1`: the outcome in [1], in experiment [2], in [3], in [4], in experiment [5] and in experiment [6] was inactive. For the same molecule, the result in [7], in experiment [8] and in [9] was inactive. Moreover, the AC50 in experiment [3] is 19.9 µM (active).

With `c1ccc2c(c1)Cc1ccccc1-2`, the result in experiment [1], in [2], in [10], in [4], in experiment [5] and in experiment [6] was inactive. For the same molecule, the call in experiment [7], in experiment [8] and in experiment [9] was inactive. In experiment [3], the AC50 was 31.9 µM (active).

Take `COc1ccc([N+](=O)[O-])cc1N`: the molecule was called inactive in experiment [2], in experiment [10], in experiment [4], in experiment [5], in experiment [6] and in experiment [7]. The outcome in experiment [8] and in experiment [9] was inactive. In addition, the concentration at half-maximal activity (AC50) in experiment [3] is 20.7 µM (active).

For `CC[C@H](C)[C@@H](C(=O)O)n1sc2ccccc2c1=O`, the molecule was classed as inactive in [2], in experiment [10], in experiment [4], in [5], in experiment [6] and in experiment [7]. Besides, the molecule was classed as inactive in experiment [8] and in experiment [9]. In [3], the AC50 was 10.1 µM (active).

As to `CCN(CC)CCNc1ccc(CNC=O)c2sc3ccc(OC)cc3c(=O)c12`, the result in [1], in experiment [4] and in [9] was inactive. Further, the AC50 in [2] is 50 µM (active); in experiment [3], 7.58 µM (active); in [5], 16.8 µM (active); in experiment [6], 12.8 µM (active); in experiment [7], 26 µM (active); in experiment [8], 50 µM (active).

`CC(C)(C)c1cc(C(C)(C)C)c(O)c(C(C)(C)C)c1`: the result in experiment [2], in experiment [10], in experiment [4], in [5], in experiment [7] and in experiment [9] was inactive. Moreover, the AC50 in experiment [3] is 8.66 µM (active); in experiment [6], 17 µM (active); in experiment [8] it was 8.55 µM (active).

Regarding `Oc1cccc(O)c1`, the outcome in experiment [1], in experiment [2], in [3], in [4], in [5] and in experiment [6] was inactive. For the same molecule, the molecule was called inactive in experiment [7], in [8] and in [9].

On to `CCCCCCCCOC(=O)CCCCCCCCC(=O)OCCCCCCCC`, for which, in experiment [1], the AC50 was 29.9 µM (active). Also, the molecule was classed as inactive in experiment [2], in [3], in experiment [4], in experiment [5], in experiment [6] and in experiment [7]. For the same molecule, the molecule was called inactive in experiment [8] and in experiment [9].

Turning to `CC(C)CCCCCCOC(=O)CCCCC(=O)OCCCCCCC(C)C`, the figures for the AC50 in [1] and in [3] were 50 µM (active) and 31.8 µM (active), respectively. In addition, the molecule was called inactive in experiment [2], in [4], in experiment [5], in [6], in [7] and in [8]. Also, the outcome in experiment [9] was inactive.
